# Data taken from PubChem BioAssay (NCATS).
# Results filed as inconclusive are left out. Where a call stands in place of a potency, no number is given. Active and inactive are the calls of the source. Unless noted, calls come from the whole dose curve; as a rule, active = well fitted curve in the direction sought with a large enough effect; inconclusive = small, poorly fitted or top-dose-only effect, or another doubt; inactive = no such curve, though single readings can be large; an effect the other way counts as inactive or inconclusive.
# Assays:
# [1] = qHTS for Inhibitors of the Functional Ribonucleoprotein Complex (vRNP) of Lassa (LASV) Arenavirus: LASV Primary Screen - GLuc reporter signal (AID 1347082; calls by dose curve; tested in HEK293 reporter line; note: nearly all actives have a fitted effect of over 60% in size)
# [2] = P-glycoprotein substrates identified in KB-8-5-11 adenocarcinoma cell line, qHTS therapeutic library screen (AID 1346987); note: nearly all actives have a fitted effect of over 65% in size; note: potency is the fitted concentration of half-maximal effect
# Summary of the method: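 Compounds are pinned in dose-response onto KB-8-5-11 cells (500 cells/well, colchicine-free medium) and left 72 h at 37 degree C. CellTiter-Glo luminescence then yields AC50 values.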
# [3] = tested on: Zika virus NS2B-NS3 protease; test: Primary screen GU AMC qHTS for Zika virus inhibitors (AID 1347154); note: nearly all actives have a fitted effect of over 70% in size
# Summary of the method: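 Unlinked Zika NS2B hydrophilic domain–NS3 protease complex at 25 nM in 10 mM Tris-HCl pH 8.0, 0.01% Tween 20, with an AMC peptide substrate. Fluorescence change (340/450 nm) over 15 min at room temperature, normalized to controls, fitted to 4-parameter Hill.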
# [4] = Primary qHTS for small molecule stabilizers of the endoplasmic reticulum resident proteome: Secreted ER Calcium Modulated Protein (SERCaMP) assay (AID 1508630)
# Summary of the method: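 The SH-SY5Y reporter protocol was run at 3 concentrations up to 38.3 uM (primary) or 11 concentrations (follow-up): 16 h compound, 100 nM thapsigargin for 4 h, then extracellular luciferase luminescence.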
# [5] = Primary qHTS for inhibitors of nuclear receptor binding SET domain protein 2 (NSD2) in an isogenic RCH-ACV NSD2 p.E1099K mutant (9B) (AID 1645876); note: potency is the fitted concentration of half-maximal effect; nearly all actives have a fitted effect of over 70% in size
# [6] = Primary qHTS for inhibitors of nuclear receptor binding SET domain protein 2 (NSD2) in an RCH-ACV wild type WT cells (2C) (AID 1645877); note: nearly all actives have a fitted effect of over 70% in size; note: potency is the fitted concentration of half-maximal effect
# [7] = target: Glutathione peroxidase 1 (Homo sapiens) (UniProt P07203); test: Primary qHTS Assay for Inhibitors of Recombinant Selenoprotein Glutathione Peroxidase 1 (GPX1) (AID 1845191); note: nearly all actives have a fitted effect of over 65% in size
# Summary of the method: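 GR-coupled readout: NADPH consumption tracked by fluorescence, ex 340/em 450 nm, at t=0 and after 15 min at RT. Final mix 10 nM GPX1, 1 mM GSH, 0.5 mM CHP, 0.5 mM NADPH, 100 nM GR, 0.01% BSA, following 30 min enzyme–compound preincubation.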
# [8] = P-glycoprotein substrates identified in KB-3-1 adenocarcinoma cell line, qHTS therapeutic library screen (AID 1346986); note: nearly all actives have a fitted effect of over 60% in size;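 note: potency is the fitted concentration of half-maximal effect; potency is for cytotoxicity meaning loss of cell viability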
# Summary of the method: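 In 1536-well format, 500 cells/well received pinned compound titrations and were incubated 72 h, 5% CO2. Viability was read by CellTiter-Glo; cytotoxic if AC50 < 10 uM and efficacy >50%.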
# [9] = Cytotoxicity counterscreen for inhibitors of SARS-CoV-2 cell entry (AID 1645845; calls by dose curve; note: nearly all actives have a fitted effect of over 50% in size)
# Summary of the method: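 Counterscreen run in the same HEK293-ACE2 line as the pseudotyped-particle entry assay, without particles. Viability after 48 h at 37 C was read as ATP luminescence, scaled between cell-containing and cell-free wells.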
# [10] = target: Phospholipid hydroperoxide glutathione peroxidase GPX4 (Homo sapiens) (UniProt P36969); test: Primary qHTS Assay for Inhibitors of Recombinant Selenoprotein Glutathione Peroxidase 4 (GPX4) (AID 1845192); note: nearly all actives have a fitted effect of over 65% in size
# Summary of the method: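 Steps: GPX4 plus compound, 30 min RT; add GR/GSH/NADPH master mix; start with cumene hydroperoxide; read 340/450 nm fluorescence at 0 and 15 min. Finals were 200 nM GPX4, 1 mM GSH, 0.5 mM CHP, 0.5 mM NADPH, 100 nM GR.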
# [11] = qHTS drug screen for cell cycle checkpoint inhibitors in PARPi-resistant BRCA-mutant ovarian cancer cell lines. (AID 1963452; calls by dose curve); details: PEO1/OlaR viability, CellTiter-Glo luminescence, 96 h, stronger effect = lower value
# Summary of the method: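 PEO1, PEO4 and PEO1/OlaR ovarian cancer cells, 600 per well, exposed 96 h at 37C to a dilution series. Viability read by CellTiter-Glo luminescence, normalized to DMSO and empty wells; activity summarized as Z-AUC.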
# [12] = qHTS Assay for Identifying Gametocytocidal Compounds (AID 743244);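 note: actives lower the fluorescent signal which means gametocytes are killed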; details: P. falciparum 3D7 stage III-V gametocytes, alamarBlue, 72 h; max response: stronger effect = lower value
# Summary of the method: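 Using 20,000 stage III–V 3D7 gametocytes per well, compounds were incubated 72 h under 37 °C/5% CO2. Viability was then assessed by 24 h alamarBlue reduction, measured fluorometrically at 525/598 nm.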
# [13] = Primary qHTS for Huh7 cytotoxicity: counterscreen for inhibitors of MERS-S pseudotyped particle cell entry (AID 1479147; calls by dose curve); details: outcome: dose series up to 57.1 µM unless noted
# [14] = Primary qHTS for inhibitors of MERS-S pseudo-typed particle cell entry (AID 1479149; calls by dose curve; note: nearly all actives have a fitted effect of over 60% in size)
# [15] = Primary qHTS for Vero E6 cytotoxicity: counterscreen for inhibitors of SARS-S pseudo-typed particle cell entry (AID 1479150; calls by dose curve); details: outcome: dose series up to 57.1 µM unless noted
# [16] = Primary qHTS to identify inhibitors of SARS-CoV-2 cell entry (AID 1645846; calls by dose curve; note: nearly all actives have a fitted effect of over 45% in size); details: activity change, negative = inhibition: at 57.1 µM (top of the series) unless noted
# Summary of the method: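 HEK293 cells stably expressing human ACE2, pre-treated 1 h with compound, then infected with MLV particles pseudotyped with Wuhan-Hu-1 spike (C-terminal 19-aa truncation). Luciferase luminescence after 48 h at 37 °C, normalised to spike PP and bald PP.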
# astro = test: Drug repurposing screens with cells derived from glioblastoma tumor samples (AID 1345199); details: viability, ATP luminescence, 48 h; series mostly up to 45.9 µM; note: nearly all actives have a fitted effect of over 40% in size
# Summary of the method: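 Primary testing used CD133+ neurospheres from four GBM patients, seven concentrations, 48 h exposure and ATP-based viability; confirmation added three slower-growing patient lines.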
# Sequence of Glutathione peroxidase 1 (Homo sapiens) (P07203 whole entry, looked up): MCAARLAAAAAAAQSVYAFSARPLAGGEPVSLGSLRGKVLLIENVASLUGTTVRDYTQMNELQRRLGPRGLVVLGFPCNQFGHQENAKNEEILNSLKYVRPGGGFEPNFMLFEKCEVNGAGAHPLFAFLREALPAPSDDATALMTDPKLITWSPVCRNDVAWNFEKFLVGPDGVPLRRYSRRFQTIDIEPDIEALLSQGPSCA
# Sequence of Phospholipid hydroperoxide glutathione peroxidase GPX4 (Homo sapiens) (P36969 whole entry, looked up): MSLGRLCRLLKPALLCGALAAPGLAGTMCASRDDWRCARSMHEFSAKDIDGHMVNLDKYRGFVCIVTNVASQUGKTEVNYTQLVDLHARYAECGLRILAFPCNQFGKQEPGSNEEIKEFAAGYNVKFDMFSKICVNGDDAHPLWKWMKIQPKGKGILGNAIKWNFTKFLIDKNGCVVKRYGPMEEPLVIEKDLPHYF
compound,measurement,setting,value
COc1cc([C@@H]2c3cc4c(cc3C[C@H]3COC(=O)[C@@H]32)OCO4)cc(OC)c1O,Potency,[1],inactive
O=C1NC(=O)c2c1c1c3ccccc3n3c1c1c2c2ccccc2n1C1CCC3O1,Potency,[2],3660 nM (active)
same,Potency,[3],inactive
same,Potency,[4],inactive
same,Potency,[5],517 nM (active)
same,Potency,[6],731 nM (active)
same,Potency,[7],inactive
COc1cc2c(cc1F)C(c1ccccc1Cl)=Nc1c(n[nH]c1C)N2,Potency,[8],2060 nM (active)
same,Potency,[2],1300 nM (active)
same,Potency,[9],inactive
same,Potency,[6],1030 nM (active)
same,Potency,[7],inactive
same,Potency,[10],inactive
same,Z-AUC,[11],-0.71 (inactive)
same,Z-AUC,[11]; measured here: PEO1 parental Z-AUC,-0.883
same,Z-AUC,[11]; measured here: PEO4 Z-AUC,-0.718
Nc1ccn(CC(CO)OCP(=O)(O)O)c(=O)n1 (centres undefined),Potency,[8],inactive
same,Potency,[2],inactive
same,Potency,[6],inactive
C=C1C(=O)O[C@@H]2C[C@@H](C)[C@H]3C=CC(=O)[C@]3(O)C[C@@H]12,Potency,[1],inactive
CC(C)=CCN1CC[C@]2(C)c3cc(O)ccc3C[C@H]1[C@H]2C,max response,[12],2.13% (inactive)
same,outcome,[13],inactive
same,Potency,[14],inactive
same,outcome,[15],inactive
same,Potency,[9],inactive
same,"activity change, negative = inhibition",[16],-30.2% [at 114 µM]
same,Potency,[7],inactive
same,Potency,[10],inactive
same,Potency,astro,inactive
